Laboratory results: PubChem BioAssay (NCATS)
Where “and” joins values, the source holds several entries; their conditions need not be identical. Equal values may be shown once. Records with an inconclusive call do not appear. Some compounds were tested as several samples or in several runs, with calls that do not always agree. Calls of active or inactive are those of the source. Unless noted, calls follow the shape of the full dose curve.

System: not listed separately
Test: Cytotoxicity counterscreen for inhibitors of SARS-CoV-2 cell entry (AID 1645845); also: nearly all actives have a fitted effect of over 50% in size
Conditions: cell viability (SARS-CoV-2 entry assay cells); series mostly up to 57.1 µM
Summary of the method: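 HEK293-ACE2 cells (Expi293F stably expressing human ACE2) seeded overnight, then compound for 1 h plus 48 h at 37C. Viability as ATP content by luminescence; normalized to wells with cells and media-only wells.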

Structure (SMILES) | Potency
O=c1[nH]c2ccccc2n1C1CCN(Cc2ccc(-c3[nH]c4cc5ncnc5cc4nc3-c3ccccc3)cc2)CC1 | inactive
NC1=NC(=O)N2CC12 (centres undefined) | inactive
C[N+](C)(C)CC(=O)O | inactive
c1ccc(C2(c3ccccc3)CC2C2=NCCN2)cc1 (centres undefined) | inactive
CC(C[N+](C)(C)C)OC(N)=O (centres undefined) | inactive
CC[C@@H](C(N)=O)N1CCCC1=O | inactive
COc1ncnc(NS(=O)(=O)c2ccc(N)cc2)c1OC | inactive
COC1=C[C@@H]2[C@@H]3Cc4ccc(OC)c(O)c4[C@]2(CCN3C)CC1=O | inactive

System: not listed separately
Test: Primary qHTS to identify inhibitors of SARS-CoV-2 cell entry (AID 1645846); also: nearly all actives have a fitted effect of over 45% in size; also: potency is read from the fitted curve at half-maximal effect
Conditions: SARS-CoV-2 pseudovirus cell entry assay, luminescence; activity change, negative = inhibition: at 57.1 µM (top of the series) unless noted; series mostly up to 57.1 µM
Summary of the method: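 Using luciferase-reporting pseudoviruses carrying Wuhan-Hu-1 spike, the screen tracks entry into stably ACE2-expressing cells over 48 hr. Activity is expressed relative to spike particles versus particles lacking any fusion protein.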

Structure (SMILES) | Potency | activity change, negative = inhibition
O=C(c1ccc(Nc2nccc(-c3cc4ccccc4s3)n2)cc1)N1CCC(N2CCCC2)CC1 | 11.2 µM (active) | –
CCc1cncnc1N1CCN(Cc2nc3ccc(C(F)(F)F)cc3[nH]2)CC1 | 28.2 µM (active) | –
CC(C)(C)C(=O)Oc1ccc2c(c1)nc(NC(=O)c1cccc([N+](=O)[O-])c1)n2CCCO | – | -6.43%
COc1cc2nccc(Oc3ccc(NC(=O)Nc4cc(C)on4)c(Cl)c3)c2cc1OC | 14.1 µM (active) | –
CC(C)(C)COc1ccc(-n2cc(C(=O)O)cn2)cc1C#N | – | -72.8%
O=C(Nc1cccc(Cl)c1)Nc1ncc(CCNc2ncnc3ccsc23)s1 | 3.16 µM (active) | –
CN(C)c1ccc(C2Nc3ccc4ccccc4c3C3=C2C(=O)CC(C)(C)C3)cc1Br (centres undefined) | – | -8.04%
C[N+](C)(C)CC(=O)O | – | -0.459% and -19.8%
c1ccc(C2(c3ccccc3)CC2C2=NCCN2)cc1 (centres undefined) | – | -20.9%
CCCCCCCc1ccc(CCc2cccc(O)c2C(=O)O)cc1 | – | -27.4%
COc1ccc2c3n(c(=NC(=O)c4cccnc4)nc2c1OC)CCN3 | – | -3.67% [at 5.25 µM]
CCN(CC)c1ccc(C(=C2C=CC(=[N+](CC)CC)C=C2)c2cc(S(=O)(=O)O)ccc2S(=O)(=O)[O-])cc1 | inactive | –
C[C@@]12O[C@@H](C[C@]1(O)CO)n1c3ccccc3c3c4c(c5c6ccccc6n2c5c31)CNC4=O | 1.41 µM (active) | –
CC(C[N+](C)(C)C)OC(N)=O (centres undefined) | inactive | -6.96%
C=CCn1c(=O)c2cnc(Nc3ccc(N4CCN(C)CC4)cc3)nc2n1-c1cccc(C(C)(C)O)n1 | 1.41 µM (active) | –
CC[C@@H]1C(=O)N(C)c2cnc(Nc3ccc(C(=O)NC4CCN(C)CC4)cc3OC)nc2N1C1CCCC1 | – | -96.8%
CN(NC(=O)CC(=O)NN(C)C(=S)c1ccccc1)C(=S)c1ccccc1 | – | -97.7%
O=C1[C@H](Cc2ccc(O)cc2)N2C(=O)CCN(C(=O)NCc3ccccc3)[C@H]2CN1Cc1cccc2ccccc12 | – | -93.3%

Structure (SMILES) | Potency | activity change, negative = inhibition
COc1cc(C)c(Sc2cnc(NC(=O)c3ccc(CNC(C)C(C)(C)C)cc3)s2)cc1C(=O)N1CCN(C(C)=O)CC1 (centres undefined) | 12.6 µM (active) | –
Cc1cc2c(cc1C1(c3ccc(C(=O)O)cn3)CC1)C(C)(C)CCC2(C)C | inactive | –
Clc1ccc2ncc(-c3cccc(NC4CNC4)n3)n2c1 | – | -15.1%
CCN1CCN(CC(=O)Nc2ccc(-c3cccc4c(=O)cc(N5CCOCC5)oc34)c3sc4ccccc4c23)CC1 | 5.62 µM (active) | –
Cn1c(Nc2ccc(C(F)(F)F)cc2)nc2cc(Oc3ccnc(-c4ncc(C(F)(F)F)[nH]4)c3)ccc21 | – | -24.1%
O=c1cc(N2CCOCC2)oc2c(-c3cccc4c3sc3ccccc34)cccc12 | 7.94 µM (active) | –
COc1cc2c(cc1OC)[C@@H]1C(=O)c3ccc4c(c3O[C@@H]1CO2)C=CC(C)(C)O4 | – | -98.6%
C=CCc1cccc(/C=N/NC(=O)CN2CCN(Cc3ccccc3)CC2)c1O | 31.6 µM (active) | –
COc1cc2nc(N3CCCN(C)CC3)nc(NC3CCN(Cc4ccccc4)CC3)c2cc1OC | 3.16 µM (active) | –
COCCn1c2c([n+](Cc3cnccn3)c1C)C(=O)c1ccccc1C2=O | – | -98.5%
COc1ncnc(NS(=O)(=O)c2ccc(N)cc2)c1OC | inactive | -2.62%
Cc1c(C(=O)Nc2ccc(N3C[C@@H](C)O[C@@H](C)C3)nc2)cccc1-c1ccc(OC(F)(F)F)cc1 | inactive and 12.6 µM (active) | –
C=CC(=O)Nc1cccc(Oc2nc(Nc3ccc(N4CCN(C)CC4)cc3OC)ncc2Cl)c1 | 31.6 µM (active) | –
CC[C@@H](C)[C@H](NC(=O)[C@H](CC1CCCCC1)NC(=O)c1ccno1)C(=O)N1CCC2(CCc3ccccc32)CC1 | inactive | –
COC1=C[C@@H]2[C@@H]3Cc4ccc(OC)c(O)c4[C@]2(CCN3C)CC1=O | – | -15.7%
COc1c(C)cnc(Cn2cnc3c(Cl)nc(N)nc32)c1C | – | -96.5%
COc1ncc(-c2ccc3nccc(-c4ccnnc4)c3c2)cc1NS(=O)(=O)c1ccc(F)cc1F | 2.51 µM (active) | –
CC1=C[C@@H]2[C@@H]([C@@H](O)C[C@@]3(C)[C@H]2C[C@@H](C)[C@]3(O)C(=O)CO)[C@@]2(C)Cc3cnn(-c4ccccc4)c3C=C12 | inactive | –

Molecular target: Papain (Carica papaya) (UniProt P00784)
Sequence (P00784 whole entry, looked up): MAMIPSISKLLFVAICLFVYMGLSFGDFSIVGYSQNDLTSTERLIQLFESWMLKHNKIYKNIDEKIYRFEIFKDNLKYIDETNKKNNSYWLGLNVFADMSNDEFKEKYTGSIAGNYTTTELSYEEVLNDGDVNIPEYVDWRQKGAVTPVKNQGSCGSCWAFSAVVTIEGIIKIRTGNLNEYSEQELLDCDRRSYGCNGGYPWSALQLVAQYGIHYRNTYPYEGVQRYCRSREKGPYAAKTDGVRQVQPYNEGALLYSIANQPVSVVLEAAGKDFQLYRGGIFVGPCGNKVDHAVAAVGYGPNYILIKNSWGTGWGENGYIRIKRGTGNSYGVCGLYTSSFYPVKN
Test: Primary qHTS assay for inhibitors of the protease papain (AID 1645873; active = well fitted inhibition curve with a large enough effect;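 also: papain turnover of Z-FR-AMC read as the AMC fluorescence gain over 10 min; % is scaled to controls: 0 for no effect and ±100 for the full control effect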)
Conditions: papain Z-FR-AMC cleavage, AMC fluorescence; series mostly up to 49.8 µM

Structure (SMILES) | Potency
C[N+](C)(C)CC(=O)O | inactive
c1ccc(C2(c3ccccc3)CC2C2=NCCN2)cc1 (centres undefined) | inactive
CC[C@@H](C(N)=O)N1CCCC1=O | inactive
